Experimental data: PubChem BioAssay
Activity calls are given as the source filed them. Unless noted, the rule behind the calls is not given here.

How the values were obtained:
[1] = tested on: Wnt5a (protein binding on small-molecule microarray); experiment: Wnt5a binders on small-molecule microarray, primary screen, biophysical, 635/667 nm fluorescence (AID 1142); settings: 635 nm fluorescence, higher = more signal;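 note: fluorescence read at 667 nm with signal to noise per printed feature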
[2] = cell viability in Huh7 cells, primary screen, cytotoxicity control for HCV replication inhibitor project, CellTiter-Glo luminescence, basal, 48 h (AID 1143); settings: Huh7 HCV replicon, higher = more signal, called active from +8 up or from −8 down;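 note: Huh7 hepatoma cells carrying a hepatitis C replication reporter with no stimulus; test concentration not given here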
[3] = P. aeruginosa biofilm formation inhibitors, primary screen, PAO1 strain, BacTiter-Glo luminescence, LB-PBS (AID 1144); settings: 12 h, higher = more signal
[4] = CREB reporter modulators without forskolin, primary screen, cell-based, PC12, CRE-LacZ reporter, unstimulated (AID 1145); settings: no forskolin, luminescence, 4.5 h, higher = more signal, called active from +8 up or from −8 down
[5] = CREB reporter modulators under forskolin, primary screen, cell-based, PC12, CRE-LacZ reporter, forskolin-stimulated (AID 1146); settings: luminescence, 4.5 h, higher = more signal, called active from +8 up or from −8 down;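 note: PC12 cells with 6xCRE LacZ reporter stimulated by forskolin 10 µM; beta-galactosidase reporter signal reflecting CREB driven transcription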
[6] = target: Streptavidin (Streptomyces avidinii) (UniProt P22629); experiment: streptavidin binders on small-molecule microarray, primary screen, artefact control for SMM compound annotation, biophysical, 635/667 nm fluorescence (AID 1147); settings: streptavidin binding, higher = more signal;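 note: signal reflects streptavidin binding to arrayed compounds as a control protein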
Chain of Streptavidin (Streptomyces avidinii) (P22629 whole entry, looked up): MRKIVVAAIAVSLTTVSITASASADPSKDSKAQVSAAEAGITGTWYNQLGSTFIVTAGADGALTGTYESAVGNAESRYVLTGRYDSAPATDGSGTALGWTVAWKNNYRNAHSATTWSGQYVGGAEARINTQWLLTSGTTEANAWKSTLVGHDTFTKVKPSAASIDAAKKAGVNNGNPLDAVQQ

[7] = small-molecule binders of probe aInhba, primary screen, biochemical, small-molecule microarray, 635/667 nm fluorescence (AID 1148); settings: higher = more signal;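 note: score merges 667nm spot fluorescence with signal-to-noise for antibody binding to printed compounds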
[8] = target: Torsin-1A (Homo sapiens) (UniProt O14656); experiment: torsin A binders from cell lysate, primary screen, small-molecule microarray, wild-type, 635/667 nm (AID 1149); settings: COS7 hTOR1A-WT lysate, 635 nm fluorescence, higher = more signal
Chain of Torsin-1A (Homo sapiens) (O14656 whole entry, looked up): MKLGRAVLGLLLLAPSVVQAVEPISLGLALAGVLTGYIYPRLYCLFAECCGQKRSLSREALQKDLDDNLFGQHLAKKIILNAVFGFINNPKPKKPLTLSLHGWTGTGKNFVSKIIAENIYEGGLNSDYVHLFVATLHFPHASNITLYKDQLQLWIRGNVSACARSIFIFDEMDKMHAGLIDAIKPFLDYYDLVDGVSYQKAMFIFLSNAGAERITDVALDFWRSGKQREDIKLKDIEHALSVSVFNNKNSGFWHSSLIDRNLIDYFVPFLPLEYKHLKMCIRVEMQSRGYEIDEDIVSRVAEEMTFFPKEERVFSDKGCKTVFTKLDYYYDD

[9] = target: Torsin-1A (Homo sapiens) (UniProt O14656); experiment: small-molecule binders of mutant TOR1A in lysate, primary screen, cell lysate, small-molecule microarray, COS7 lysate, 635/667 nm fluorescence (AID 1150); settings: COS7 hTOR1A mutant lysate, 635 nm fluorescence, higher = more signal;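 note: score pools 667 nm emission and signal to noise measuring lysate protein binding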
[10] = tested on: Sonic hedgehog protein (Shh); experiment: small-molecule binders of Shh protein, primary screen, biochemical, small-molecule microarray, 635/667 nm fluorescence (AID 1151); settings: small-molecule microarray binding, 635 nm fluorescence; higher = more signal;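 note: Shh protein binding to compounds spotted on small-molecule microarray slides; score combines spot fluorescence intensity with signal-to-noise across triplicate slides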
[11] = E. coli DRC41 culture turbidity changes, primary screen, E. coli filamentation inducer project, strain DRC41, OD650, 48 h (AID 1152);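 note: E. coli MC1000 strain DRC41 lacking acrAB efflux pump and sulA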; settings: E. coli DRC41 (acrAB sulA), higher = more signal, called active from +8 up or from −8 down
[12] = small-molecule binders of probe aLefty1, primary screen, biochemical, small-molecule microarray, 635/667 nm fluorescence (AID 1153); settings: higher = more signal;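 note: score merges spot fluorescence with signal-to-noise ratio from the scanned slide images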
[13] = PSAC antagonists in infected red cells, primary screen, cell-based, P. falciparum Indochina, OD700, 1 h (AID 1154); settings: P. falciparum Indochina infected RBC osmotic lysis, higher = more signal, called active from +8 up or from −8 down
[14] = PSAC antagonists in infected red cells, primary screen, cell-based, P. falciparum Indochina, OD700, 2 h (AID 1155);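 note: lysis reports solute entry through the parasite surface anion channel PSAC; channel blockers reduce lysis of infected cells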; settings: P. falciparum Indochina infected erythrocytes, osmotic lysis OD700; higher = more signal, called active from +8 up or from −8 down
[15] = osmotic lysis modulators in infected erythrocytes, primary screen, PSAC antagonist project, cell-based, P. falciparum Indochina, OD700, 3 h (AID 1156); settings: higher = more signal, called active from +8 up or from −8 down
[16] = PSAC antagonists in infected red cells, primary screen, cell-based, P. falciparum Indochina, OD700, 18 h (AID 1157); settings: P. falciparum Indochina infected erythrocytes, osmotic lysis OD700, 18 h; higher = more signal, called active from +8 up or from −8 down
[17] = modulators of S6 phosphorylation in cells, primary screen, cell-based, A549, cytoblot, luminescence, serum-stimulated (AID 1158); settings: A549 phospho-S6 cytoblot, 5 h, higher = more signal;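 note: serum-stimulated A549 lung adenocarcinoma cells; signal is phosphorylated S6 detected by cytoblot immunostaining with HRP secondary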
[18] = target: NADPH oxidase 2 (Homo sapiens) (UniProt P04839); experiment: NOX2-dependent H2O2 signal modulators, primary screen, NOX inhibitor project, cell-based, HEK293-NOX2, PMA-stimulated, Amplex Red fluorescence (AID 1159); settings: 45 min, higher = more signal, called active from +8 up or from −8 down; note: test concentration not given here
Chain of NADPH oxidase 2 (Homo sapiens) (P04839 whole entry, looked up): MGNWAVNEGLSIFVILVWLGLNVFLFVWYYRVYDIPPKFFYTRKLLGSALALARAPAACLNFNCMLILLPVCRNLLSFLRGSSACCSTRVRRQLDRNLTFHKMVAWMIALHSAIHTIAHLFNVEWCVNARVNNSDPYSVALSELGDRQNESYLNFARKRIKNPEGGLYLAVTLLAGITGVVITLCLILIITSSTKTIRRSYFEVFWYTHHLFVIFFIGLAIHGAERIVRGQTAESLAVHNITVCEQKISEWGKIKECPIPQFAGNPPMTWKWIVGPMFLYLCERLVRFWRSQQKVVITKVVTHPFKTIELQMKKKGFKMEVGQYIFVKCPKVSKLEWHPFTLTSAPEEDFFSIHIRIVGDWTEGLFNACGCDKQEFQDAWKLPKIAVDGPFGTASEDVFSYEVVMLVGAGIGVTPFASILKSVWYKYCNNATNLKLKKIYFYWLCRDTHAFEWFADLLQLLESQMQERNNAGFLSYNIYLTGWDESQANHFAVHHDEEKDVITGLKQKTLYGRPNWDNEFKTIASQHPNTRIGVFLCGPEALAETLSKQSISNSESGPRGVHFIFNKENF

[19] = target: NADPH oxidase 4 (Homo sapiens) (UniProt Q9NPH5); experiment: NOX4-dependent H2O2 signal modulators, primary screen, NOX inhibitor project, cell-based, HEK293-NOX4, tetracycline-induced, Amplex Red fluorescence (AID 1160); settings: 45 min, higher = more signal, called active from +8 up or from −8 down
Chain of NADPH oxidase 4 (Homo sapiens) (Q9NPH5 whole entry, looked up): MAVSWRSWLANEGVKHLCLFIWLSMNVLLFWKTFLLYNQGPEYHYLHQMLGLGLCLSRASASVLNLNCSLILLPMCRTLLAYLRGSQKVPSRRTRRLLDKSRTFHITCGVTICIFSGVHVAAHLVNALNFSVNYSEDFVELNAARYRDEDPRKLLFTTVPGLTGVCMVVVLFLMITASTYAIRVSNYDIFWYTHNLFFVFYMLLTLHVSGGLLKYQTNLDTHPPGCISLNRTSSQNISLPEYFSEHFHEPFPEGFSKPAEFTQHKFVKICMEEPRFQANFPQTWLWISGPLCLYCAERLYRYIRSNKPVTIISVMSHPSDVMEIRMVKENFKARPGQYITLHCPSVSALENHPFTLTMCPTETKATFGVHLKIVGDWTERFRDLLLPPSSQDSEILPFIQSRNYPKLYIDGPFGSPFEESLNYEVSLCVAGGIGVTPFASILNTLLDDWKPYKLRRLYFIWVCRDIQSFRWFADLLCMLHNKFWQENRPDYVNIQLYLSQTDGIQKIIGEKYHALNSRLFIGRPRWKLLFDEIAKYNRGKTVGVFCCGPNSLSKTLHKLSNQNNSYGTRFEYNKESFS

[20] = target: NADPH oxidase 5 (Homo sapiens) (UniProt Q96PH1); experiment: NOX5-dependent H2O2 signal modulators, primary screen, NOX inhibitor project, cell-based, HEK293-NOX5, Amplex Red fluorescence (AID 1161); settings: HEK293-NOX5, ionomycin, 45 min, higher = more signal
Chain of NADPH oxidase 5 (Homo sapiens) (Q96PH1 whole entry, looked up): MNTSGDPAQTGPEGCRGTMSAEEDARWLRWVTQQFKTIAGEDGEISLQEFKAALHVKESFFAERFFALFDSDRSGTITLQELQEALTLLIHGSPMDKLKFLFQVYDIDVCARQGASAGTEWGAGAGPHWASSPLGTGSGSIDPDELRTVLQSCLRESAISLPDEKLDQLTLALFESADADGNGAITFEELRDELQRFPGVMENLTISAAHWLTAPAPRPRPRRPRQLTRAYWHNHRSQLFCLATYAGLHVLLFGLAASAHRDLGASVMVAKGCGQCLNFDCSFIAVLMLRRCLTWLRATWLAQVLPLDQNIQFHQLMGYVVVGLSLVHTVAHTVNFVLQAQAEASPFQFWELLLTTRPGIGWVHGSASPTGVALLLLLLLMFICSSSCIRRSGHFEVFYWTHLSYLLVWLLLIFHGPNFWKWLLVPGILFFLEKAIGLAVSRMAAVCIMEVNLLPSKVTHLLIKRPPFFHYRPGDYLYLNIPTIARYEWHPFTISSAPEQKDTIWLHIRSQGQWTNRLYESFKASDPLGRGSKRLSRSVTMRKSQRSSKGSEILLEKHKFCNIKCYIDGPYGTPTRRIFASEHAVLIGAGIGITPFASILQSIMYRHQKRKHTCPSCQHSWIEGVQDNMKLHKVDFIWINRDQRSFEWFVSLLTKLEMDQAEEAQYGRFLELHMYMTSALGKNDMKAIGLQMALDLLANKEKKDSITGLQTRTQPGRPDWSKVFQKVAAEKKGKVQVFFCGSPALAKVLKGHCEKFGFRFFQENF

## CC(C)N1C(=O)[C@@]2(Cc3ccccc31)c1ccccc1C(=O)N(Cc1ccccc1Cl)[C@H]2c1ccc(CO)cc1
[1]
  composite z-score: -0.515
[2]
  z-score: -2.27 (inactive)
[3]
  z-score: -1.68 (inactive)
[4]
  z-score: 0.389 (inactive)
[5]
  z-score: -0.389 (inactive)
[6]
  composite z-score: -0.136
[7]
  composite z-score: -0.29
[8]
  composite z-score: -1.47
[9]
  composite z-score: -0.848
[10]
  composite z-score: -1.25
[11]
  z-score: 0.581 (inactive)
[12]
  composite z-score: -0.17
[13]
  z-score: -0.0086 (inactive)
[14]
  z-score: -0.513 (inactive)
[15]
  z-score: 1.23 (inactive)
[16]
  z-score: -1.78 (inactive)
[17]
  z-score: 1.17
[18]
  z-score: 0.16 (inactive)
[19]
  z-score: 0.946 (inactive)
[20]
  z-score: 1.04

## COCCOC(=O)N1C(=O)[C@@]2(c3ccccc31)[C@H](C(=O)N1CCc3cc(OC)c(OC)cc3C1)[C@H]1C(=O)O[C@H](c3ccccc3)[C@H](c3ccccc3)N1[C@@H]2c1ccc(OCCO)cc1
[1]
  composite z-score: 0.146
[2]
  z-score: -0.704 (inactive)
[3]
  z-score: 0.73 (inactive)
[4]
  z-score: 0.685 (inactive)
[5]
  z-score: -0.653 (inactive)
[6]
  composite z-score: 0.547
[7]
  composite z-score: 0.0569
[8]
  composite z-score: 0.0657
[9]
  composite z-score: 1.21
[10]
  composite z-score: 1.41
[11]
  z-score: 1.12 (inactive)
[12]
  composite z-score: 0.18
[13]
  z-score: 5.69 (inactive)
[14]
  z-score: 1.85 (inactive)
[15]
  z-score: 0.757 (inactive)
[16]
  z-score: 0.983 (inactive)
[17]
  z-score: 0.0824
[18]
  z-score: 0.238 (inactive)
[19]
  z-score: 0.974 (inactive)
[20]
  z-score: 1.19

## O=C(N1CCCCC1)[C@]1(Cc2ccccc2)N=C(c2ccc(OCCCO)cc2)O[C@@H]1c1ccccc1
[1]
  composite z-score: 0.33
[2]
  z-score: -6.07 (inactive)
[3]
  z-score: -0.759 (inactive)
[4]
  z-score: 0.558 (inactive)
[5]
  z-score: 0.182 (inactive)
[6]
  composite z-score: 0.997
[7]
  composite z-score: 0.0074
[8]
  composite z-score: 1.03
[9]
  composite z-score: 0.0081
[10]
  composite z-score: -0.412
[11]
  z-score: -0.834 (inactive)
[12]
  composite z-score: 0.446
[13]
  z-score: 28 (active)
[14]
  z-score: 20.6 (active)
[15]
  z-score: 0.696 (inactive)
[16]
  z-score: 1.28 (inactive)
[17]
  z-score: 2.33
[18]
  z-score: -2.82 (inactive)
[19]
  z-score: -1.37 (inactive)
[20]
  z-score: -1.7

## C=C(C(=O)CC[C@@H](OC(=O)c1cccnc1)c1ccccc1OCCO)C(C)C
[1]
  composite z-score: -0.0008
[2]
  z-score: -1.25 (inactive)
[3]
  z-score: -0.0644 (inactive)
[4]
  z-score: 8.13 (active)
[5]
  z-score: 1.17 (inactive)
[6]
  composite z-score: -0.405
[7]
  composite z-score: -0.0112
[8]
  composite z-score: 0.784
[9]
  composite z-score: 0.962
[10]
  composite z-score: 1.37
[11]
  z-score: 0.151 (inactive)
[12]
  composite z-score: 0.106
[13]
  z-score: 15.1 (active)
[14]
  z-score: 2.08 (inactive)
[15]
  z-score: 0.759 (inactive)
[16]
  z-score: 0.601 (inactive)
[17]
  z-score: 0.149
[18]
  z-score: -0.551 (inactive)
[19]
  z-score: -0.118 (inactive)
[20]
  z-score: -1.34

## O=C(NCCO)C1=C[C@H](Oc2ccccc2I)[C@@H](O)[C@H](N(Cc2ccco2)C(=O)Cc2ccccc2)C1
[1]
  composite z-score: 0.234
[2]
  z-score: 0.0266 (inactive)
[3]
  z-score: -0.0382 (inactive)
[4]
  z-score: -0.78 (inactive)
[5]
  z-score: 0.603 (inactive)
[6]
  composite z-score: 0.317
[7]
  composite z-score: -0.202
[8]
  composite z-score: 0.303
[9]
  composite z-score: 0.0805
[10]
  composite z-score: 0.412
[11]
  z-score: -0.673 (inactive)
[12]
  composite z-score: 0.0752
[13]
  z-score: 0.877 (inactive)
[14]
  z-score: 0.799 (inactive)
[15]
  z-score: 1.1 (inactive)
[16]
  z-score: 0.304 (inactive)
[17]
  z-score: 0.202
[18]
  z-score: 1.34 (inactive)
[19]
  z-score: 0.254 (inactive)
[20]
  z-score: 0.351

## O=C1C[C@]2(c3ccc([N+](=O)[O-])cc3)C(=O)N(CC(F)(F)F)c3cc(CO)ccc3[C@H]2N1C1CCCCC1
[1]
  composite z-score: -0.446
[2]
  z-score: 0.465 (inactive)
[3]
  z-score: 1.43 (inactive)
[4]
  z-score: -0.412 (inactive)
[5]
  z-score: -0.496 (inactive)
[6]
  composite z-score: -0.463
[7]
  composite z-score: -0.0598
[8]
  composite z-score: -0.628
[9]
  composite z-score: -0.611
[10]
  composite z-score: -0.444
[11]
  z-score: 0.983 (inactive)
[12]
  composite z-score: -0.233
[13]
  z-score: -0.524 (inactive)
[14]
  z-score: 0.345 (inactive)
[15]
  z-score: 0.503 (inactive)
[16]
  z-score: 0.133 (inactive)
[17]
  z-score: -0.116
[18]
  z-score: -0.502 (inactive)
[19]
  z-score: 0.00678 (inactive)
[20]
  z-score: 0.428

## O=C1NC(=O)C2C1C=CC(C(O)c1cc(C(F)(F)F)cc(C(F)(F)F)c1)N2Nc1ccccn1 (stereo not given)
[1]
  composite z-score: -0.102
[2]
  z-score: 0.804 (inactive)
[3]
  z-score: -0.162 (inactive)
[4]
  z-score: 0.0501 (inactive)
[5]
  z-score: 0.403 (inactive)
[6]
  composite z-score: 0.0086
[7]
  composite z-score: -0.0059
[8]
  composite z-score: -0.138
[9]
  composite z-score: 0.237
[10]
  composite z-score: 0.87
[11]
  z-score: -1.87 (inactive)
[12]
  composite z-score: 0.127
[13]
  z-score: 0.499 (inactive)
[14]
  z-score: 0.701 (inactive)
[15]
  z-score: -0.0477 (inactive)
[16]
  z-score: 0.827 (inactive)
[17]
  z-score: -0.822
[18]
  z-score: -1.17 (inactive)
[19]
  z-score: -1.72 (inactive)
[20]
  z-score: -2.4

## CCC[C@@H]1C[C@@]1(CCC)[C@@H](NC(=O)c1ccccc1)c1cccc(Cl)c1
[1]
  composite z-score: 2.05
[2]
  z-score: -0.246 (inactive)
[3]
  z-score: 0.0208 (inactive)
[4]
  z-score: 0.776 (inactive)
[5]
  z-score: 0.485 (inactive)
[6]
  composite z-score: 2.17
[7]
  composite z-score: 1.32
[8]
  composite z-score: 0.0875
[9]
  composite z-score: 0.512
[10]
  composite z-score: -1.33
[11]
  z-score: -1 (inactive)
[12]
  composite z-score: 2.15
[13]
  z-score: 0.534 (inactive)
[14]
  z-score: 0.364 (inactive)
[15]
  z-score: 0.277 (inactive)
[16]
  z-score: 0.839 (inactive)
[17]
  z-score: -0.841
[18]
  z-score: 0.46 (inactive)
[19]
  z-score: -0.107 (inactive)
[20]
  z-score: 0.328
